# Experimental data from the supplement of paper PMC8728848.
# Shown is part of a subset that was picked to be rich in the strongest signals.
# Key:
# Assay in all cases: glycan array binding signal (z-score within array); higher = stronger binding
# Details in all cases: glycan notation: IUPAC condensed, linker removed
# Gal6S(b1-4)Glc6S = biological target: Gal6S(b1-4)Glc6S
# Outline: (§1)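 The Consortium for Functional Glycomics database supplied 3228 glycan arrays, of which those lacking an available protein sequence were dropped. The binding signal, a within-array Z-score, was averaged across arrays of the same protein sequence and across linkers. Negative scores can be read as non-binding.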
# Gal6S(b1-4)GlcNAc = biological target: Gal6S(b1-4)GlcNAc
# Outline: as §1
# GalNAc(a1-3)Gal = biological target: GalNAc(a1-3)Gal
# Outline: as §1
# GalNAc(a1-3)GalNAc = biological target: GalNAc(a1-3)GalNAc
# Outline: as §1
# GalNAc(b1-3)GalNAc = biological target: GalNAc(b1-3)GalNAc
# Outline: as §1
# GalNAc(b1-4)Gal(b1-4)Glc = biological target: GalNAc(b1-4)Gal(b1-4)Glc
# Outline: as §1
# Glc(b1-4)Glc = biological target: Glc(b1-4)Glc
# Outline: as §1
# [1] = biological target: GlcNAc(a1-4)Gal(b1-4)GlcNAc
# Outline: as §1
# [2] = biological target: GlcNAc(a1-4)Gal(b1-4)GlcNAc(b1-3)Gal(b1-4)GlcNAc(b1-3)Gal(b1-4)GlcNAc
# Outline: as §1
# [3] = biological target: GlcNAc(a1-4)Gal(b1-4)GlcNAc(b1-3)Gal(b1-4)[Fuc(a1-3)]GlcNAc(b1-3)Gal(b1-4)[Fuc(a1-3)]GlcNAc
# Outline: as §1
# [4] = biological target: GlcNAc(b1-3)Gal(b1-4)GlcNAc(b1-2)Man(a1-3)[GlcNAc(b1-3)Gal(b1-4)GlcNAc(b1-2)Man(a1-6)]Man(b1-4)GlcNAc(b1-4)[Fuc(a1-6)]GlcNAc
# Outline: as §1
# [5] = biological target: GlcNAc(b1-4)GlcNAc(b1-4)GlcNAc
# Outline: as §1
# [6] = biological target: GlcNAc(b1-4)[GlcNAc(b1-6)]GalNAc
# Outline: as §1
# Kdn(a2-6)Gal(b1-4)GlcNAc = biological target: Kdn(a2-6)Gal(b1-4)GlcNAc
# Outline: as §1
# [7] = biological target: Man(a1-2)Man(a1-3)[Man(a1-2)Man(a1-6)]Man
# Outline: as §1
# [8] = biological target: Neu5Ac(a2-3)Gal(b1-3)GalNAc
# Outline: as §1
# [9] = biological target: Neu5Ac(a2-3)Gal(b1-3)GalNAc(b1-4)[Neu5Ac(a2-8)Neu5Ac(a2-3)]Gal(b1-4)Glc
# Outline: as §1
# [10] = biological target: Neu5Ac(a2-3)Gal(b1-3)GlcNAc(b1-3)GalNAc
# Outline: as §1
# [11] = biological target: Neu5Ac(a2-3)Gal(b1-3)[Fuc(a1-4)]GlcNAc(b1-3)Gal(b1-3)[Fuc(a1-4)]GlcNAc
# Outline: as §1
# [12] = biological target: Neu5Ac(a2-3)Gal(b1-4)[Fuc(a1-3)]GlcNAc(b1-2)Man
# Outline: as §1
# [13] = biological target: Neu5Ac(a2-3)Gal6S(b1-4)GlcNAc
# Outline: as §1
# Neu5Ac(a2-6)Gal(b1-4)Glc = biological target: Neu5Ac(a2-6)Gal(b1-4)Glc
# Outline: as §1
# [14] = biological target: Neu5Ac(a2-6)Gal(b1-4)GlcNAc(b1-2)Man(a1-3)[Neu5Ac(a2-6)Gal(b1-4)GlcNAc(b1-2)Man(a1-6)]Man(b1-4)GlcNAc(b1-4)GlcNAc
# Outline: as §1
# [15] = biological target: Neu5Ac(a2-6)Gal(b1-4)GlcNAc(b1-2)[Neu5Ac(a2-6)Gal(b1-4)GlcNAc(b1-4)]Man(a1-3)[GlcNAc(b1-4)][Neu5Ac(a2-6)Gal(b1-4)GlcNAc(b1-4)Man(a1-6)]Man(b1-4)GlcNAc(b1-4)GlcNAc
# Outline: as §1
# [16] = biological target: Neu5Ac(a2-6)Gal(b1-4)GlcNAc(b1-3)Gal(b1-3)GlcNAc
# Outline: as §1
# [17] = biological target: Neu5Ac(a2-6)Gal(b1-4)GlcNAc(b1-3)Gal(b1-4)GlcNAc(b1-3)Gal(b1-4)GlcNAc(b1-2)Man(a1-3)[Neu5Ac(a2-6)Gal(b1-4)GlcNAc(b1-3)Gal(b1-4)GlcNAc(b1-3)Gal(b1-4)GlcNAc(b1-2)Man(a1-6)]GalNAc
# Outline: as §1
# [18] = biological target: Neu5Ac(a2-6)Gal(b1-4)GlcNAc(b1-3)Gal(b1-4)GlcNAc(b1-6)[Gal(b1-3)]GalNAc
# Outline: as §1
# [19] = biological target: Neu5Ac(a2-8)Neu5Ac(a2-3)Gal(b1-3)GalNAc(b1-4)[Neu5Ac(a2-8)Neu5Ac(a2-3)]Gal(b1-4)Glc
# Outline: as §1
# [20] = biological target: Neu5Ac(a2-8)Neu5Ac(a2-8)Neu5Ac(a2-8)Neu5Ac(a2-3)[GalNAc(b1-4)]Gal(b1-4)Glc
# Outline: as §1
# [21] = biological target: Neu5Gc(a2-3)Gal(b1-4)[Fuc(a1-3)]GlcNAc
# Outline: as §1
# [22] = biological target: Neu5Gc(a2-6)Gal(b1-4)GlcNAc
# Outline: as §1
binder,measurement,setting,value
"Gal 10 (Homo sapiens), Q05315 (protein) MSLLPVPYTEAASLSTGSTVTIKGRPLVCFLNEPYLQVDFHTEMKEESDIVFHFQVCFGRRVVMNSREYGAWKQQVESKNMPFQDGQEFELSISVLPDKYQVMVNGQSSYTFDHRIKPEAVKMVQVWRDISLTKFNVSYLKR",glycan array binding signal (z-score),Gal6S(b1-4)Glc6S,-0.014
same,glycan array binding signal (z-score),Gal6S(b1-4)GlcNAc,-0.568
same,glycan array binding signal (z-score),GalNAc(a1-3)Gal,-0.104
same,glycan array binding signal (z-score),GalNAc(a1-3)GalNAc,-0.834
same,glycan array binding signal (z-score),GalNAc(b1-3)GalNAc,-0.693
same,glycan array binding signal (z-score),GalNAc(b1-4)Gal(b1-4)Glc,2.27
same,glycan array binding signal (z-score),Glc(b1-4)Glc,-0.17
same,glycan array binding signal (z-score),[1],-0.744
same,glycan array binding signal (z-score),[2],0.459
same,glycan array binding signal (z-score),[3],3.48
same,glycan array binding signal (z-score),[4],-0.014
same,glycan array binding signal (z-score),[5],-0.449
same,glycan array binding signal (z-score),[6],-0.956
same,glycan array binding signal (z-score),Kdn(a2-6)Gal(b1-4)GlcNAc,0.098
same,glycan array binding signal (z-score),[7],-0.68
same,glycan array binding signal (z-score),[8],-0.079
same,glycan array binding signal (z-score),[9],0.255
same,glycan array binding signal (z-score),[10],-0.378
same,glycan array binding signal (z-score),[11],1.14
same,glycan array binding signal (z-score),[12],2.57
same,glycan array binding signal (z-score),[13],-0.415
same,glycan array binding signal (z-score),Neu5Ac(a2-6)Gal(b1-4)Glc,-0.381
same,glycan array binding signal (z-score),[14],0.509
same,glycan array binding signal (z-score),[15],2.9
same,glycan array binding signal (z-score),[16],-0.312
same,glycan array binding signal (z-score),[17],3.41
same,glycan array binding signal (z-score),[18],-0.176
same,glycan array binding signal (z-score),[19],-0.741
same,glycan array binding signal (z-score),[20],0.562
same,glycan array binding signal (z-score),[21],0.205
same,glycan array binding signal (z-score),[22],-0.495
